FLuc modulator: qHTS profiling assay for firefly luciferase inhibitor/activator using purifed enzyme and Km concentrations of substrates (counterscreen for miR-21 project); purified FLuc, Km substrates, luminescence inhibition; Luciferin 4-monooxygenase (Photinus pyralis), P08659; Potency, µM (top dose mostly 57.5 µM), for inactives: at the highest dose activity change, negative = inhibition, most hits filed as inhibitors; hit rate 6.9% among 360,000;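 further: plate controls were vehicle for no effect and reference inhibitor for full effect; nearly all actives have a fitted effect of over 55% in size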
Target sequence (P08659 whole entry, looked up): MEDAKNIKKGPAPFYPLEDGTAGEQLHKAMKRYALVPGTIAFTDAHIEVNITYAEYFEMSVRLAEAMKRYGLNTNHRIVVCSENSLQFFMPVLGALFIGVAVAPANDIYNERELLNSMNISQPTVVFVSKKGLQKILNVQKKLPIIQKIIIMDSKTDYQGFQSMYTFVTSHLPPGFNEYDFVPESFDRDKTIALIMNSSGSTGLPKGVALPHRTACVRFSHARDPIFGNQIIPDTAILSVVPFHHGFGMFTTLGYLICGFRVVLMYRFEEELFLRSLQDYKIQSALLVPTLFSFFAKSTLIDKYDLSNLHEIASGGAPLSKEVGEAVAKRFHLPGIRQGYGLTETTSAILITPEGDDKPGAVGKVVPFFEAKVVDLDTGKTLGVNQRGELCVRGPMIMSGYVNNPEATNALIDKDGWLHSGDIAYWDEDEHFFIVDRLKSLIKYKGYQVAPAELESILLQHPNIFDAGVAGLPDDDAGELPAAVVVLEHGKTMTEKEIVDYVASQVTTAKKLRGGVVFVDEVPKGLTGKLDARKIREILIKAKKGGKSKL
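Purified P. pyralis luciferase, 10 nM final, with Km-level 10 uM D-luciferin and 10 uM ATP in 50 mM Tris acetate pH 7.5, 10 mM Mg acetate, 0.01% Tween-20, 0.05% BSA; 6-point qHTS titration about 60 µM downward; luminescence read.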
Rab9 prom act: qHTS Assay for Rab9 Promoter Activators. AID 485297, 2010. Potency, µM (doses to about 9.22 µM), without a hit: at the highest dose activation, negative = inhibition, usual class: activators. hit rate 2.8% among 320,000. Huh7 Rab9 promoter-luciferase reporter, luminescence, 24 h; further: % of control where 0% means no effect; nearly all actives have a fitted effect of over 60% in size
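Steps: seed 1500 Huh7 Rab9-luc cells per well, rest 2 h at 37 °C; add compound in DMSO; incubate 24 h; add luciferase reagent, 10 min ambient; read luminescence.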
ELG1 genotox: qHTS screen for small molecules that induce genotoxicity in human embryonic kidney (HEK293T) cells expressing luciferase-tagged ELG1; HEK293T ELG1-luciferase reporter, luminescence, 16 h; Potency, µM (highest dose often 46 µM), for the others: at the top dose activity change, positive = activation, usual class: activators; hit rate 1.3% among 330,000; AID 504466, 2011; further: % of control where 0% means no effect; nearly all actives have a fitted effect of over 60% in size
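ELG1-luciferase HEK293T cells, 2,000/well; compound pinned in; 16 hr, 37 °C, 5% CO2; ONE-Glo, 30 min RT; luminescence on CCD imager.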
SMN2 splice up: qHTS Assay for Enhancers of SMN2 Splice Variant Expression. HEK293 SMN2-luciferase splicing reporter, luminescence, 30-36 h. Potency, µM (top dose mostly 46.1 µM), for the others: at the top dose activity change, positive = activation, usual class: activators. hit rate 2.8% among 210,000. AID 1458, 2008; further: % of control where 0% means no effect; nearly all actives have a fitted effect of over 55% in size
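HEK293 cells carry an SMN2 […]–luciferase reporter in which exon 7 inclusion puts luciferase in frame. Cells were plated 10-12 h before compound addition, then incubated 30-36 h at 37C. ONE-Glo luminescence was read; sodium butyrate at 4.5 mM final served as control.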
KinaseGlo FLuc: Counterscreen for Luciferase (Kinase-Glo TM) Inhibition. Luciferin 4-monooxygenase (Photuris pensylvanica), Q27757. Kinase-Glo luciferase, ATP luminescence, 8 min. Potency, µM (doses to about 38.3 µM), inactives show top-dose activity change, negative = inhibition, hits mostly inhibitors. hit rate 0.28% among 200,000. AID 1379, 2008; further: on the % scale 0 is the no-effect control and ±100 the full control effect; nearly all actives have a fitted effect of over 60% in size
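Compounds were added to a substrate mix at pH 7.2 (50 mM imidazole, 10 uM ATP, within the enzyme's linear range), followed by Kinase-Glo detection reagent; luminescence was measured after 8 minutes at ambient temperature.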
NPC1 promoter act: qHTS Assay for NPC1 Promoter Activators; Huh7 NPC1 promoter luciferase reporter, 24 h; Potency, µM (highest dose often 9.22 µM), without a hit: at the highest dose activation, usual class: activators; hit rate 2.4% among 320,000; AID 485313, 2010; further: % of control where 0% means no effect; nearly all actives have a fitted effect of over 60% in size
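Stably transfected Huh7 (NPC1 promoter→luciferase), 1500 cells/well in Opti-MEM + 10% FBS, 2 h settle, then compound 24 h at 37 °C. Luminescence after 10 min with Amplite reagent.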
An asterisk follows results filed as active; ? = inconclusive; nt = not tested or not shown; [ ] = another dose, or the depositor's remark. Hits are enriched below; roughly 7.5% of the tested compounds scored in any of these assays. The call rests on the fitted dose curve; in most records, active means well fitted curve in the direction sought with a large enough effect; inconclusive means small, poorly fitted or top-dose-only effect, or another doubt; inactive means no such curve, though single readings can be large; an effect the other way counts as inactive or inconclusive. Potency means the concentration at half of the fitted maximal effect.

SMILES	FLuc modulator	Rab9 prom act	ELG1 genotox	SMN2 splice up	KinaseGlo FLuc	NPC1 promoter act
O=C(/C=C/c1ccco1)Nc1ccc(CN2CCOCC2)cc1	6µM*	2.8µM*	?	nt	nt	1.4µM*
CN1CCN(C(=S)NC(=O)c2ccc(C(C)(C)C)cc2)CC1	?	0%	1%	-1%	3%	-2%
COc1cccc(OCc2cc(C(=O)N3CCNC(=O)C3Cc3ccccc3)no2)c1 (centres undefined)	?	29%	8%	nt	nt	19%
COc1cc(Cl)ccc1OCc1cc(C(=O)NCCCN2CCCC2=O)no1	21µM*	4%	1%	nt	nt	3%
O=C(N/N=C/c1ccncc1)c1ccc(OCc2ccccc2)cc1	-5%	1%	7%	nt	nt	-3%
COc1ccccc1N(C)S(=O)(=O)c1ccc(C(=O)Nc2ccc(C)cc2C)cc1	6%	2%	-22%	nt	nt	-3%
O=C(CSc1nnc(Nc2ccccc2)s1)Nc1ccc(S(=O)(=O)N2CCOCC2)cc1	11µM*	2%	-4%	-23%	17%	0%
CCC(C(=O)O/N=C(\N)c1cccc(C)c1)c1ccccc1 (centres undefined)	?	9%	25%	4%	0%	15%
O=c1[nH]c(-c2ccccc2)nc2sc(-c3ccccc3)cc12	?	?	?	?	1%	-11%
COc1cccc(-c2noc(C3CCCN(C(=O)CC(C)(C)C)C3)n2)c1 (centres undefined)	1%	-3%	-4%	nt	-1%	-8%
Cc1ccc(C(=O)NCCSC(C)(C)C)cc1	?	0.56µM*	1.8µM*	10µM*	-7%	0.5µM*
CCOc1ccc(NC(=O)C2CC(=O)NC(=Nc3ccc(Cl)c(Cl)c3)S2)cc1 (centres undefined)	-7%	nt	nt	0%	nt	nt
C=CCn1c(SCC(N)=O)nc2scc(-c3ccc(C)o3)c2c1=O	4.8µM*	2.5µM*	?	nt	6%	?
COc1n[nH]c(C(=O)NCc2ccccc2)c1[N+](=O)[O-]	?	0%	0%	6%	-2%	-1%
COC(=O)N/N=C/c1ccc(-c2cccc(Cl)c2)o1	?	13%	-1%	7%	1%	7%
CC(=O)Nc1ccc2c(c1)CCCC2	-14%	7%	3%	nt	nt	3%
CCN1/C(=C/C(=O)c2ccco2)Sc2ccccc21	24µM*	?	0%	14%	-7%	4%
CC(Oc1ccc2cc(-c3ccccc3)c(=O)oc2c1)C(=O)NCC1CCC(C(=O)O)CC1 (centres undefined)	21µM*	-4%	5%	nt	nt	1%
CC(=O)Nc1ccc(NC(=O)c2cccc(-c3cc4ccccc4oc3=O)c2)cc1	?	3.2µM*	10%	10µM*	-2%	?
Cc1cccc(-n2c(=S)[nH]c3sc4c(c3c2=O)CCc2ccccc2-4)c1	7.6µM*	4%	-11%	-8%	5%	0%
COc1ccc(NC(=O)CC2CCCCC2)cc1OC	-13%	19%	10%	-3%	-1%	9%
CC(C)(C)NS(=O)(=O)c1ccc(C(=O)Nc2ccc3c(c2)OCO3)cc1	?	5%	16%	nt	nt	7%
Cc1ccc(S(=O)(=O)N2CCCCC2)cc1NC(=O)c1ccc2ccccc2n1	27µM*	13%	0%	11%	2%	9%
Cc1c2cn[nH]c(=O)c2c(C)n1-c1ccccc1	6µM*	4%	18%	nt	nt	3%
N/C(=N\OC(=O)COc1ccc(Cl)cc1Cl)c1ccccn1	0.76µM*	0.71µM*	1.2µM*	nt	-8%	0.79µM*
SMILES	FLuc modulator	Rab9 prom act	ELG1 genotox	SMN2 splice up	KinaseGlo FLuc	NPC1 promoter act
COc1ccccc1NC(=O)NCC(=O)Nc1ccc(F)c(F)c1	-3%	1%	10%	nt	-3%	0%
CCCCc1cc(=O)oc2c(C)c(OCC(=O)NCC3CCC(C(=O)O)CC3)ccc12 (centres undefined)	-2%	-3%	12%	nt	nt	2%
CN(C)c1ccc(NC(=O)CCCc2ccccc2)cc1	2.4µM*	1.6µM*	0.92µM*	16µM*	-1%	4µM*
Cc1cccc(C(=O)Nc2ccc(O)cc2C(=O)O)c1	21µM*	11%	-1%	3%	-19%	1%
O=C(Nc1nc2ccsc2c(=O)s1)c1ccc(Cl)cc1	0.21µM*	0.1µM*	?	nt	nt	0.25µM*
Cc1cccc(C(=O)NC2CCCCCCC2)c1	12µM*	4.5µM*	?	nt	nt	4µM*
COc1ccc(/C=N/NC(=O)c2cnccn2)c(OC)c1OC	6%	-1%	3%	nt	nt	1%
COc1ccc(/C(N)=N/OC(=O)C2CCCCC2)cc1OC	?	?	-1%	nt	nt	?
CN(c1ccccc1)c1ccc(/C=C/[N+](=O)[O-])cc1	11µM*	17%	-6%	-84%	-4%	9%
Cc1cc(C(=O)N/N=C/c2cccc([N+](=O)[O-])c2)c(C)o1	?	27%	12%	-7%	-16%	18%
C=CCn1c(COc2cc(C)ccc2C(C)C)nnc1SCC(=O)c1c(N)n(C)c(=O)n(C)c1=O	4.8µM*	-4%	-4%	-29%	1%	1%
Cn1c(=O)c(C(=O)NCc2ccccc2)c(O)c2ccccc21	17µM*	?	-1%	nt	nt	?
Cc1ccnc(NC(=O)c2ccccc2[N+](=O)[O-])c1	-26%	17%	2%	20%	-4%	27%
COc1ccc(/C=C/C(=O)NCCN=C2NS(=O)(=O)c3ccccc32)cc1	15µM*	-10%	-5%	8%	1%	-2%
COc1cccc(/C=C2/C(=O)NN(c3ccc(F)cc3)C2=O)c1	21µM*	4%	6%	nt	nt	0%
Cc1ccc(-c2nnc(-c3ccc4ccccc4c3)o2)cc1	nt	nt	nt	?	-6%[7.66 µM]	nt
Cc1ccc(N=Cc2sc(O)c3ccccc23)c(C)c1	?	1µM*	11%	11µM*	1%	?
COc1cccc(C2=CC(c3cccs3)n3nnnc3N2)c1 (centres undefined)	3%	-5%	16µM*	14%	-2%	-21%
O=C(NC(=S)Nc1ccc(N2CCOCC2)c(Cl)c1)C(c1ccccc1)c1ccccc1	9%	3%	-3%	3%	-1%	-1%
Cc1ccccc1-n1c(SCC(N)=O)nc2sc(-c3ccccc3)cc2c1=O	-7%	-4%	-6%	-12%	-5%	-2%
O=C(CN1C(=O)/C(=C\c2cccc(Br)c2)Oc2ccccc21)NCCCN1CCOCC1	6.7µM*	-6%	0%[9.26 µM]	nt	nt	-1%
